High-throughput results from PubChem BioAssay.
TWEAK Fn14 block: TWEAK-Fn14 signaling inhibition; TWEAK-stimulated Fn14 reporter cells, luciferase luminescence, 8 h; inhibition, % at 10 µM; 360,000 tested, 2% active; AID 1159606; in the data active means inhibition above about 50%
TROY signal inh: blocks TROY-dependent signaling in reporter cells; Q293 LMP1-TROYcd NF-kB luciferase reporter, 4 h; inhibition, % at 10 µM; 360,000 tested, 0.98% active;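 active means compounds whose plate-normalised and pattern-corrected inhibition of the luciferase reporter signal at the single screening dose is 50% or more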
HSP90 refold inh: HSP90 refolding inhibition in rabbit reticulocyte lysate. luciferase refolding luminescence, 3 h. inhibition, % at 5.6 µM. 290,000 tested, 0.91% active. AID 1789;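 active means inhibition above the screen-wide mean plus 3 SD, computed separately per campaign, cut at about 16% in these data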;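 further: inhibitors lower the luminescence because luciferase stays unfolded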
LGR2 inh: blocks bursicon-induced cAMP signaling via Drosophila LGR2; HEK293 LGR2, CRE-luciferase, bursicon-stimulated, 4 h; 380,000 tested, 0.35% active; inhibition, % at 9.99 µM;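 active means drop in luminescence signal, shown as inhibition above about 50% in the replicate tests, limit read from the data, passing the limit was not always enough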;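 further: agonist challenge used bursicon conditioned medium at about half maximal strength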
Each line names hits and unclear results; the compound was inactive in the other large screens. Only some compounds are listed: those with a hit (about 2.2% of all), similar ones and a draw of the others.

COc1cccc(-c2cnc(C(O)c3ccccc3)[nH]2)c1 (stereo not given)	TWEAK Fn14 block 63.3, TROY signal inh 56.7 (no result: HSP90 refold inh, LGR2 inh)
COc1cc(/C=C2\CC/C(=C\c3cc(OC)c(O)c(OC)c3)C2=O)cc(OC)c1O	TWEAK Fn14 block 80 (no result: LGR2 inh)
CN(NS(=O)(=O)c1ccc(Br)cc1)c1nc(C(F)(F)F)nc2ccccc12	TROY signal inh 58
O=c1c(O)c(-c2ccc(O)c(O)c2)oc2cc(O)ccc12	TWEAK Fn14 block 56 (no result: HSP90 refold inh)
O=C(Cc1ccc(F)cc1)Nc1nnc(SCC(=O)N2CCCCC2)s1	none
O=C(C[C@H]1CC[C@H](NC(=O)c2cnccn2)[C@@H](CO)O1)NCc1ccccc1F	none (no result: TWEAK Fn14 block, TROY signal inh, HSP90 refold inh)
Cc1c(CN(C)C)c2c(n1Cc1ccccc1)C(=O)c1ccccc1-2	TWEAK Fn14 block 62
CCOc1ccc(N=Cc2c(C)[nH]n(-c3nc4ccccc4[nH]3)c2=O)cc1	LGR2 inh 63.1
CCN(c1ccccc1)S(=O)(=O)c1cc(C(=O)Nc2ccc(Br)cc2)ccc1F	TWEAK Fn14 block 78
C#CCOc1c(Cl)cc(/C=N/NC(N)=S)cc1OCC	none
CCc1ccc(-c2csc(NC(=O)C3CC(=O)N(c4ccc5c(c4)OCCO5)C3)n2)cc1 (stereo not given)	TWEAK Fn14 block 75 (no result: LGR2 inh)
CCC(=O)N1CCN(c2cc(C)ccc2C)CC1	TWEAK Fn14 block 76 (no result: LGR2 inh)
Cc1c(Br)c(C(F)(F)F)nn1CC(=O)N1CCCC1	none (no result: LGR2 inh)
COc1ccc(/C=C2/SC(=S)N(CCCC(=O)Nc3ccccc3C(=O)O)C2=O)cc1	TROY signal inh 75
Cc1ccc(C(=O)Nc2cccc(C(=O)NCc3ccccc3)c2)o1	none
O=C(Nc1cccc(Cl)c1)N[C@@H]1CC[C@H](CCNC(=O)C2CCOCC2)O[C@@H]1CO	none (no result: TWEAK Fn14 block, TROY signal inh, HSP90 refold inh)
Cc1csc(NC(=O)c2cccnc2)n1	TWEAK Fn14 block 83
CC(C)CN(C(=O)COC(=O)C12CC3CC(CC(O)(C3)C1)C2)c1c(N)n(Cc2ccccc2)c(=O)[nH]c1=O	none (no result: HSP90 refold inh)
C#CCN(C[C@@H]1[C@@H](OC(=O)NCc2ccccc2F)[C@@H](OC(=O)NCc2ccccc2F)Cn2c(=O)ccc(=O)n21)S(=O)(=O)c1ccc(C)cc1	TWEAK Fn14 block 107, TROY signal inh 61, LGR2 inh 68 (no result: HSP90 refold inh)
COc1ccc(-c2cnc(C(O)c3ccc(-c4ccccc4)cc3)[nH]2)cc1 (stereo not given)	none (no result: HSP90 refold inh)
O=C(CN1C(=O)C2C3C=CC(C3)C2C1=O)Nc1nc2ccccc2[nH]1 (stereo not given)	TWEAK Fn14 block 73 (no result: TROY signal inh)
CCCCCCc1cc2cc(C(=O)Nc3ccc(OC)cc3)c(=O)oc2cc1O	none
NCCOc1ccccc1-c1ccccc1	none (no result: LGR2 inh)
CC1(C)CC(=O)C2=C(C1)c1c(ccc3ccccc13)NC2c1cc([N+](=O)[O-])cc([N+](=O)[O-])c1O (stereo not given)	TROY signal inh 53
CC1OC(CC(=O)O)CC2=C1C(=O)c1c(O)cccc1C2=O (stereo not given)	TWEAK Fn14 block 106, TROY signal inh 64, LGR2 inh 99 (no result: HSP90 refold inh)
C[C@H]1CN([C@@H](C)CO)C(=O)CCCn2cc(nn2)CO[C@H]1CN(C)Cc1cccc(O)c1	none (no result: TWEAK Fn14 block, TROY signal inh, HSP90 refold inh)
CCN1C/C(=C/c2cccc([N+](=O)[O-])c2)C(=O)/C(=C/c2cccc([N+](=O)[O-])c2)C1	TWEAK Fn14 block 95, LGR2 inh 84
C[C@H]1CN([C@@H](C)CO)C(=O)Cc2cc(NC(=O)CCN3CCOCC3)ccc2O[C@H]1CN(C)S(=O)(=O)c1cn(C)cn1	none (no result: TWEAK Fn14 block, TROY signal inh, HSP90 refold inh)
COc1ccc(NC(=O)N(C)C[C@@H]2Oc3ccc(NS(=O)(=O)c4ccc(C)cc4)cc3C(=O)N([C@H](C)CO)C[C@@H]2C)cc1	none (no result: TWEAK Fn14 block, TROY signal inh, HSP90 refold inh)
COC(=O)c1ccc(COc2cccc3c2CCN(Cc2cccc(C)c2)C3=O)o1	TWEAK Fn14 block 55.4
Cc1ccc(-c2ccc(C3[C@H]4CNC[C@@H]3N4S(=O)(=O)c3ccc(C)cc3)cc2)cc1 (stereo not given in full)	none (no result: TWEAK Fn14 block, TROY signal inh, HSP90 refold inh)
O=C(Nc1ccccc1OC(F)F)c1cc2c(s1)CCC2	none
C[C@@H]1CN([C@@H](C)CO)C(=O)c2cccc(NC(=O)Nc3ccc4c(c3)OCO4)c2O[C@H]1CN(C)C(=O)Nc1ccc(F)cc1	none (no result: TWEAK Fn14 block, TROY signal inh, HSP90 refold inh)
Cc1ccc(S(=O)(=O)NC(=O)c2cccc(Br)c2)cc1	TWEAK Fn14 block 84
CO[C@H]1CN(C)C(=O)c2ccc(NC(=O)C3CC3)cc2OC[C@@H](C)N(Cc2cccnc2)C[C@@H]1C	none (no result: TWEAK Fn14 block, TROY signal inh, HSP90 refold inh)
Cc1cc(=O)n(Cc2ccccc2)c2ccccc12	none
Cc1ccc(-c2ccc3c(c2)O[C@@H](CN(C)C(=O)C2CCCCC2)[C@H](C)CN([C@@H](C)CO)S3(=O)=O)cc1	none (no result: TWEAK Fn14 block, TROY signal inh, HSP90 refold inh)
CCOC(=O)c1cnc(SC2CCc3ccccc3C2=O)nc1N (stereo not given)	HSP90 refold inh 16 (no result: LGR2 inh)
CCCNC(=O)N1C[C@H](O)COC[C@@H]2O[C@@H](CC(=O)NCc3ccncn3)CC[C@H]21	none (no result: TWEAK Fn14 block, TROY signal inh, HSP90 refold inh)
O=C(NCCc1ccccc1)C(c1cccs1)N(C(=O)CCl)c1ccc(Cl)cc1 (stereo not given)	TWEAK Fn14 block 64
CC(C)=CC(=O)N1CC[C@@H](N2CCN(c3ccccc3F)CC2)[C@H](O)C1	none
Cc1noc(C)c1NC(=O)N(C)C[C@@H]1Oc2ncc(C#CCN(C)C)cc2C(=O)N([C@@H](C)CO)C[C@H]1C	none (no result: TWEAK Fn14 block, TROY signal inh, HSP90 refold inh)
CCN(CC)S(=O)(=O)c1ccc2oc(C(=O)NCC3COc4ccccc4O3)c(C)c2c1 (stereo not given)	TWEAK Fn14 block 56 (no result: LGR2 inh)
Cc1nnc(NC(=O)C2CC(=O)N(c3ccc4c(c3)OCCO4)C2)s1 (stereo not given)	none (no result: HSP90 refold inh)
CO[C@@H](CN(C)S(=O)(=O)c1ccc(Cl)cc1)[C@H](C)CN(C(=O)Nc1ccccc1F)[C@@H](C)CO	none (no result: TWEAK Fn14 block, TROY signal inh, HSP90 refold inh)
C[C@]12c3[nH]c4ccc(Cl)cc4c3CCN1C(=O)[C@@H](CC(=O)NCC13CC4CC(CC(C4)C1)C3)C[C@@H]2C(=O)N1CCOCC1	none (no result: HSP90 refold inh)
C[C@H]1CCCCO[C@H](CN(C)C(=O)Cc2ccccc2)[C@@H](C)CN([C@@H](C)CO)C(=O)c2cc(NC(=O)C3CCCCC3)ccc2O1	none (no result: TWEAK Fn14 block, TROY signal inh, HSP90 refold inh)
CCN(CC)c1ccc(C(=O)OCC(=O)Nc2ccccc2-c2ccccc2)cc1	TWEAK Fn14 block 72.5
CCCCSc1nc(C)cc(SCC(=O)N/N=C/c2cccc(OC)c2O)n1	TWEAK Fn14 block 103, LGR2 inh inconclusive (no result: TROY signal inh)
O=C1CCC(c2ccccc2)c2ccccc21 (stereo not given)	none (no result: HSP90 refold inh)
O=C(Nc1ccccc1Cl)c1cc(S(=O)(=O)N2CCCC(C(=O)O)C2)ccc1F (stereo not given)	TWEAK Fn14 block 88
CC(=O)N1CCCCN2[C@H](CO)[C@H](c3ccc(-c4cccc(C)c4)cc3)[C@@H]2C1	LGR2 inh 55 (no result: TWEAK Fn14 block, TROY signal inh, HSP90 refold inh)
Oc1ccc(CCNc2ncnc3ccc(Cl)cc23)cc1	TWEAK Fn14 block 94, TROY signal inh 56
Nc1ncnc(NCc2ccc(F)cc2)c1[N+](=O)[O-]	TWEAK Fn14 block 59.6
O=C(O)c1cc(OCc2ccccc2)cc(OCc2ccccc2)c1	none
CCC(CC)C(=O)Nc1cccc(C(=O)Nc2ccc(S(N)(=O)=O)cc2)c1	none (no result: LGR2 inh)
Cc1ccnc(SCC(=O)N2CCN(c3ccccc3)CC2)n1	none (no result: LGR2 inh)
COc1ccc(/C=N/Nc2ccccn2)cc1OC	none
Cc1nn(-c2ccccc2)c(C)c1/C=N/NC(=O)CSc1nnc(SCc2ccc(Cl)cc2)s1	TWEAK Fn14 block 83.3 (no result: LGR2 inh)
CCCCSc1nc(SCC(=O)NCc2ccco2)c2c3c(sc2n1)COC(C)(CC)C3 (stereo not given)	none (no result: LGR2 inh)
COc1ccccc1NC(=O)COc1ccc(/C=N/NC(=O)CSCc2ccc(Cl)cc2)cc1	TROY signal inh 51.1 (no result: LGR2 inh)
COc1ccc(Cl)cc1NC(=O)c1cnc2n(c1=O)CCS2	TWEAK Fn14 block 53 (no result: HSP90 refold inh)
